Rows were chosen to be rich in hits. Some 1.5% of all compounds tested hit in one or more screens of this group.
dFosB activator = activators of delta FosB homodimer, primary screen, biochemical, fluorescence polarization, TAMRA-CDK5 oligo, single point; Protein FosB (Mus musculus), P13346; purified delta FosB; percent of positive-control signal above neutral wells; activation, % at 25 µM; hit rate 0.99% among 340,000;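 active = mean activation above about 17%, with every replicate also reaching it, limit read from the data, passing the limit was not always enough; inconclusive = only one of the two conditions met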
Target sequence (P13346 whole entry, looked up): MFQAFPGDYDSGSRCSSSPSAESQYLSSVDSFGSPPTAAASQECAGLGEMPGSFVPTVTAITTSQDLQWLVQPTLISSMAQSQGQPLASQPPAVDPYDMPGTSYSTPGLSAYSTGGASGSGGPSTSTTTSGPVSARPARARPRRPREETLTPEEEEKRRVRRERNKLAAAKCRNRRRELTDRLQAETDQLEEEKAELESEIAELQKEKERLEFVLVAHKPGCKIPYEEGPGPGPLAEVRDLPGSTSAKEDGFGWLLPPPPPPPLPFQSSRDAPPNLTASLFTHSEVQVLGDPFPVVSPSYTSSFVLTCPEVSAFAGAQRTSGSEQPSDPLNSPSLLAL
PvdQ acylase = P. aeruginosa PvdQ acylase inhibitors, primary screen, biochemical, fluorescence, plate reader and imaging, single point | purified PvdQ acylase | hit rate 0.063% among 340,000 | inhibition, % at 10 µM; in the data active = inhibition above about 30%, passing the limit was not always enough; inconclusive = no clear call, values can overlap the other calls
CFTR F508del cor = F508del CFTR correction, initial screen, CFBE line, single point; CFBE cells, YFP halide quenching; stimulated with forskolin plus potentiator P3; % fluorescence drop versus neutral controls; activity (quench increase), % at 7.58 µM; hit rate 0.36% among 350,000; AID 720511, 2013;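 active = mean added fluorescence quench of at least 8% versus neutral control, with both replicates also reaching 8%; inconclusive = only one of the mean or replicate conditions met; inactive = mean below 8% and not both replicates reaching 8%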;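 note: cells transiently co-express mutant CFTR-F508del with the halide-sensitive YFP; corrector assay measuring rescue of mutant channel to the surface after 24 h compound exposure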
RAD52 inh = RAD52 DNA annealing inhibitors, primary screen, biochemical, FRET, single point, set 2. DNA repair protein RAD52 homolog (Homo sapiens), P43351. recombinant RAD52 DNA annealing, FRET fluorescence. AID 651710, 2012. inhibition, % at 18.7 µM. hit rate 0.46% among 360,000;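 active = every replicate showing at least 50% inhibition; inconclusive = mean inhibition at least 50% but not in every replicate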
Target sequence (P43351 whole entry, looked up): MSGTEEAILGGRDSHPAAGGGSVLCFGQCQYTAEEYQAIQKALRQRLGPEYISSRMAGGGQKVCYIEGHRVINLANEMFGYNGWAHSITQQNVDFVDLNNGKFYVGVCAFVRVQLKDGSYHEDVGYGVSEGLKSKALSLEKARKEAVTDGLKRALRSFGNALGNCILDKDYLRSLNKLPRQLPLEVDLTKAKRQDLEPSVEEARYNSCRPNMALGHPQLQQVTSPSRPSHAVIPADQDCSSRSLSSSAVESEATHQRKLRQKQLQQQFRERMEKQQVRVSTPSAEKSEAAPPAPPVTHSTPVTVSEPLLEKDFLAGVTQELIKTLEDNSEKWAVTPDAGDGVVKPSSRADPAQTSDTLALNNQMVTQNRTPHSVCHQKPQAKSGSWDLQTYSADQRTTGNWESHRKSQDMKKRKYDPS
N-glyco inh = increase of ERlucT glycosylation luciferase signal, primary screen, N-linked glycosylation inhibitor project, D54 ERlucT cells, luminescence, set 2. D54 ERlucT glycosylation luciferase reporter, 24 h; percent of 100 nM tunicamycin response. reporter increase, % at 12.5 µM. hit rate 0.23% among 360,000. AID 588692, 2011;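 active = mean luciferase reporter signal, scaled so untreated is 0 and the glycosylation-blocking control 100, at or above a set limit in every replicate; inconclusive = mean reaches the limit but not every replicate does; inactive = mean below the limit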;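 note: luciferase carries N-glycosylation sites so blocking glycosylation raises the light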
RAD54 branch = inhibitors of human RAD54 branch migration, primary screen, biochemical, fluorescence, single point | AID 602329, 2012 | hit rate 0.14% among 360,000 | RAD54 Holliday junction branch migration, FAM/BHQ fluorescence | inhibition, % at 10.4 µM;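 active = mean normalized replicate activity at least 40 and at least half of replicates scoring 40 or more; inconclusive = only one of the two criteria met; inactive = mean below 40 and under half of replicates reaching 40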;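 note: inhibitors cause a drop in the FAM fluorescence signal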
Each line names hits and unclear results; the compound was inactive in the other large screens; ! = repeats disagree.

COc1ccc(-c2nn(-c3ccccc3)cc2/C=N/N=C(N)N)cc1OC	dFosB activator 68 (no result: CFTR F508del cor, RAD52 inh, RAD54 branch)
Cc1ccc(/C=N/NC(=O)c2ccc3ccccc3c2)s1	CFTR F508del cor 11
CCn1c(SCC(=O)N/N=C/c2ccc(O)c(OC)c2)nc2ccccc21	CFTR F508del cor 8.3 (no result: RAD54 branch)
COc1ccc(C)cc1NC(=O)C(OC(=O)c1ccc(Cl)c(S(=O)(=O)N(C)c2ccccc2)c1)c1ccccc1 (stereo unspecified)	CFTR F508del cor 9.2
Fc1cccc(CN2[C@@H]3CNC[C@H]2C3c2ccc(-c3ccncc3)cc2)c1 (stereo partly specified)	RAD52 inh 65! (no result: dFosB activator, PvdQ acylase, N-glyco inh, RAD54 branch)
CCOCCCNC(=O)/C(C#N)=C/c1cc(Br)c(O)c(Br)c1	N-glyco inh 29.8 (no result: CFTR F508del cor, RAD52 inh)
Cn1c(=O)cc(OCCCC(=O)NC2CCCC2)c2ccccc21	N-glyco inh 45 (no result: CFTR F508del cor, RAD52 inh)
O=C(COc1cccc2cccnc12)N/N=C/c1ccc(O)cc1	dFosB activator 19
CNC[C@H]1OCCCC[C@H](C)Oc2ccc(NC(=O)Nc3c(C)noc3C)cc2C(=O)N([C@@H](C)CO)C[C@@H]1C	none (no result: dFosB activator, PvdQ acylase, RAD52 inh, N-glyco inh, RAD54 branch)
COc1ccc(-c2cc3c(=O)n(CC(=O)NCc4ccc(C)cc4)ncn3n2)cc1	none
COc1ccc(NC(=O)Nc2ccc3c(c2)CC(=O)N([C@@H](C)CO)C[C@@H](C)[C@H](CN(C)C)O3)cc1	none (no result: dFosB activator, PvdQ acylase, N-glyco inh)
Cc1cc(NC(=O)CCN2C(=O)/C(=C\c3ccccc3)SC2=S)no1	dFosB activator 40
CN1C(=O)c2cc(NC(=O)Cc3cccs3)ccc2OC[C@H]2O[C@H](CC(=O)O)CC[C@H]21	none (no result: dFosB activator, PvdQ acylase, N-glyco inh)
C[C@H]1CN([C@@H](C)CO)S(=O)(=O)c2ccc(C#Cc3ccc(F)cc3)cc2O[C@@H]1CN(C)C(=O)CN(C)C	RAD52 inh 65.5 (no result: dFosB activator, PvdQ acylase, N-glyco inh)
O=C(N[C@@H]1C=C[C@@H](CC(=O)N2CCc3ccccc3C2)O[C@H]1CO)C1CCOCC1	none (no result: dFosB activator, PvdQ acylase, N-glyco inh, RAD54 branch)
COc1cc(N=Nc2cccc(S(N)(=O)=O)c2)c2ccccc2c1N	N-glyco inh 116
COc1ccc(C2NCCc3c2[nH]c2ccccc32)cc1CSc1nc2ccccc2s1 (stereo unspecified)	dFosB activator 79.8 (no result: CFTR F508del cor, RAD54 branch)
CCCNC(=O)N1CC2(CCN(Cc3cccc(OC)c3)CC2)c2c(n(C)c3cc(OC)ccc23)[C@@H]1CO	none (no result: dFosB activator, PvdQ acylase, N-glyco inh, RAD54 branch)
CO[C@@H]1CN(C)C(=O)c2cc(NC(=O)NC3CCCCC3)ccc2OC[C@H](C)NC[C@@H]1C	none (no result: dFosB activator, PvdQ acylase, N-glyco inh)
Cc1ccc(-c2csc(Nc3ccccn3)n2)cc1	CFTR F508del cor 8.7
O=C(CCCN1C(=O)c2cccc3cccc(c23)C1=O)N1CCN(c2ccccc2)CC1	none (no result: CFTR F508del cor, RAD54 branch)
CCS(=O)(=O)N1N=C(c2ccc(NS(C)(=O)=O)cc2)CC1c1ccccc1 (stereo unspecified)	dFosB activator 46.3 (no result: CFTR F508del cor, RAD52 inh)
COCCNC(=O)c1cc2c(=O)n(C)c3ccccc3c2n1C	none
COc1cc(CNC(C)c2ccccc2)cc(Br)c1OCc1ccccc1 (stereo unspecified)	none
Cc1cc(NC(=O)CCCN2C(=O)/C(=C/c3ccccc3Cl)SC2=S)no1	dFosB activator 37
N#Cc1cccc(-c2ccc([C@@H]3[C@H]4CN(Cc5ccccc5F)CCCCN4[C@H]3CO)cc2)c1	none (no result: dFosB activator, PvdQ acylase, N-glyco inh)
C#CCOCCOCCOCCNc1nc(N2CCN(C(=O)CCCCCCCCCCNC(=O)[C@@H](CCC(=O)O)n3cc(CCCCCN)nn3)CC2)nc(N2CCN(C(=O)CCCCCCCCCCNC(=O)[C@H](CO)n3cc(CCCCCN)nn3)CC2)n1	none (no result: CFTR F508del cor, RAD52 inh)
C[C@H]1CCCCO[C@H](CN(C)Cc2ccc3c(c2)OCO3)[C@@H](C)CN([C@@H](C)CO)C(=O)c2cc(NC(=O)Nc3ccccc3)ccc2O1	RAD52 inh 56.3 (no result: dFosB activator, PvdQ acylase, N-glyco inh)
COC(=O)C[C@H]1CC[C@H]2[C@@H](COC[C@@H](O)CN2S(=O)(=O)c2ccc(F)cc2)O1	none (no result: dFosB activator, PvdQ acylase, N-glyco inh)
O=C(CCCN1C(=O)/C(=C/c2cccs2)SC1=S)Nc1ccccc1O	dFosB activator 34
Clc1ccc(-c2ccnc(Oc3ccc4ccccc4c3)n2)cc1	none (no result: CFTR F508del cor, RAD52 inh)
COc1ccc(S(=O)(=O)N2CCCCC2)cc1NC(=O)c1ccccc1	none
CN(C)C(=O)c1cccc(-c2ccccc2[C@H]2[C@H](C#N)N(C(=O)C3CCC3)[C@H]2CO)c1	RAD52 inh 62 (no result: dFosB activator, PvdQ acylase, N-glyco inh, RAD54 branch)
COc1ccc(C)cc1Nc1nc(N)c2cc(OC)c(OC)cc2n1	dFosB activator 48, RAD54 branch 51 (no result: CFTR F508del cor, RAD52 inh)
CC(C)CC(=NNC(=O)c1ccncc1)c1cc(Cl)ccc1O	CFTR F508del cor 16.2
COc1ccc(S(=O)(=O)N2[C@@H]3CNC[C@H]2C3c2ccc(-c3cccc(C)c3)cc2)cc1 (stereo partly specified)	RAD52 inh 65.1! (no result: dFosB activator, PvdQ acylase, N-glyco inh, RAD54 branch)
O=C(CCCN1C(=O)/C(=C\c2cccs2)SC1=S)Nc1ccc(O)cc1	none (no result: RAD54 branch)
C[C@H](CO)N1C[C@H](C)[C@@H](CN(C)Cc2ccc3c(c2)OCO3)Oc2ccc(NC(=O)Nc3cccc4ccccc34)cc2CC1=O	RAD52 inh 54.7 (no result: dFosB activator, PvdQ acylase, N-glyco inh)
Nc1ccc(S(=O)(=O)Nc2nccc(/C=C/c3ccc(Cl)cc3)n2)cc1	none
COC(=O)NC(=C(Cl)Cl)S(=O)(=O)c1ccccc1	N-glyco inh 51 (no result: CFTR F508del cor, RAD52 inh)
C[C@H](CO)N1C[C@H](C)[C@@H](CN(C)Cc2ccccc2)OCCCC[C@H](C)Oc2ccc(NC(=O)CCC(F)(F)F)cc2C1=O	none (no result: dFosB activator, PvdQ acylase, RAD52 inh, N-glyco inh, RAD54 branch)
COc1ccc(NC(=O)C(=O)NCC2CCCN2S(=O)(=O)c2cccs2)cc1 (stereo unspecified)	CFTR F508del cor 16.6
CN1CCCCN2[C@H](CO)[C@H](c3ccc(/C=C/c4ccccc4)cc3)[C@H]2C1	RAD52 inh 77 (no result: dFosB activator, PvdQ acylase, N-glyco inh)
O=C(NC1CCCC1)[C@@H]1N[C@@H]2c3ccc(-c4cccc(F)c4)c(=O)n3C[C@@H]2[C@H]1CO	none (no result: dFosB activator, PvdQ acylase, N-glyco inh, RAD54 branch)
COCC(=O)Nc1ccc2c(c1)C(=O)N(C)[C@@H]1CC[C@H](CC(=O)NCc3ccccc3)O[C@@H]1CO2	none (no result: dFosB activator, PvdQ acylase, N-glyco inh)
Oc1ccc(Cl)cc1C1=NNC(c2cccs2)C1 (stereo unspecified)	PvdQ acylase 34
Cc1ccsc1/C=N/NC(=O)c1nnn(-c2nonc2N)c1-c1ccc2c(c1)OCO2	none
C[C@H](CO)N1C[C@H](C)[C@@H](CN(C)C(=O)Nc2ccc(F)cc2)Oc2c(NC(=O)c3cnccn3)cccc2C1=O	none (no result: dFosB activator, PvdQ acylase, N-glyco inh)

Screening data deposited in PubChem BioAssay by Broad Institute.
